The values that follow come from ChEMBL document CHEMBL3988442, “University of Dundee, Small-Polar-MMV Screening Library” (2021).

Each structure is given as a SMILES string.

In one assay the target is T1, Aspartate--tRNA(Asp/Asn) ligase (Mycobacterium tuberculosis (strain ATCC 25618 / H37Rv)) (UniProt P9WFW3). Note: in the data most compounds retested in dose-response had high values.
T1 sequence (whole entry): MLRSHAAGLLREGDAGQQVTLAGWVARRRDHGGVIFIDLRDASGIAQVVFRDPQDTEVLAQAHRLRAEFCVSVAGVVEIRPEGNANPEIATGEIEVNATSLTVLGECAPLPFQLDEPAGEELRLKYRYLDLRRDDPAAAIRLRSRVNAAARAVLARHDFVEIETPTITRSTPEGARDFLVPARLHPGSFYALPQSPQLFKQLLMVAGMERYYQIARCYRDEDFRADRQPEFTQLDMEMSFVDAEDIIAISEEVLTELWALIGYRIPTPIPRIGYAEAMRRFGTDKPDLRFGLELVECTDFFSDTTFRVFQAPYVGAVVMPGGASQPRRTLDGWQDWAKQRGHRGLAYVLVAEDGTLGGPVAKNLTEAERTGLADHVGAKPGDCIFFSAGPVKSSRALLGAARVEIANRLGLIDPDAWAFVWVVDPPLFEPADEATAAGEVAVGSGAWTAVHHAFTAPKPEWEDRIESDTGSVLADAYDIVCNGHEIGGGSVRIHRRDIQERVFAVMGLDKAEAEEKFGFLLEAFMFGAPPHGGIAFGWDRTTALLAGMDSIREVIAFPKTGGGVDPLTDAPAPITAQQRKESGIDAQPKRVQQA
As to the kind of experiment: Assay for Asp RNA synthetase-1 from Mycobacterium tuberculosis. Format: functional. On the set-up: scale not given: direction of the effect not stated beside the values. Particulars: 30 µM.
Consider `Cc1cc(CN(C)C(=O)NC2CCS(=O)(=O)C2)no1` (stereo not given), for which the Percent Effect is -1.18%.
With `Cc1ccc(C(=O)NS(=O)(=O)c2cc(Cl)ccc2Cl)c(=O)[nH]1`, the Percent Effect was 0%.
In the case of `CC(=O)N(Cc1ncc(C(C)C)o1)C1CCN(Cc2nccn2C)C1` (stereo not given), the Percent Effect was found to be 3.99%.
Same read-out and setting: the same measure for `CCc1csc(C2CCCN(C(=O)c3ccnc(N(C)C)c3)C2)n1` (stereo not given): 1.86%.
On the same count and under the same terms, the same measure for `COc1ccc(CN2C[C@@H]3COC[C@]3(COc3cccnc3)C2)cc1`: -3.56%.
Still for that read-out and setting: the same measure for `COC(=O)c1sccc1S(=O)(=O)N1CCC(Oc2cccnn2)CC1`: -2.42%.
Consider `Cn1nc2c(cc1=O)CN(Cc1nnc(-c3ccco3)o1)CC2`, for which the Percent Effect amounted to 15.6%.
For the molecule `O=C(c1cn(-c2cc(N3CCOCC3)ncn2)cn1)N1CCSCC1`, the Percent Effect was -0.834%.
For the molecule `CC(C)n1ccnc1C1CCN(C(=O)c2cc[nH]n2)CC1`, the Percent Effect was -0.496%.
Same read-out and setting: the same measure for `CCc1c(C(=O)NCC2CCS(=O)(=O)C2)cnn1-c1ccc(C)cc1` (stereo not given): -1.8%; for `CCC(=O)N1CCC(c2nc3ccc(NC(C)C)cn3n2)CC1`: -3.11%.
The same measure, in the same setting: under `Cc1nn(C)c(Cl)c1CNCc1ccc(OCC(N)=O)cc1` stands -2.25%.
The same measure, in the same setting: the same measure for `CC(=O)NCCc1ccc(S(=O)(=O)N(CC(C)C)C(C)C)s1`: 7.1%; for `CCOc1ccnc(N2CCN(C(=O)c3cc(Cl)c[nH]3)CC2)n1`: -2.48%; for `CC(C(=O)NCCN1CCCCCC1)n1cncn1` (stereo not given): -4.21%.
On to `Cc1cc(C(F)(F)F)nn1C(C)C(=O)Nc1ccncc1` (stereo not given), for which the Percent Effect is -0.755%.
On the same count and under the same terms, the same measure for `CN(Cc1cnn(C)c1)C(=O)NC1CCC(O)CC1` (stereo not given): -5.01%; for `COc1ccc(CN(C)C(=O)CCc2c(C)nc(C)[nH]c2=O)cc1OC`: -5.24%; for `Cc1nc(C)n(CC2CN(Cc3cccc(C#N)c3)CCO2)n1` (stereo not given): 3.11%.
For the molecule `CC(C)c1nc(C2CCCN(C(=O)CCCn3cncn3)C2)no1` (stereo not given), the Percent Effect is 9.5%.
Still for that read-out and setting: under `CC(=O)Nc1nc(C(=O)N2CCCC(c3cc(C)[nH]n3)C2)cs1` (stereo not given) stands 0.141%.
As for `COc1ccc(NC(=O)NC(C)(C)c2noc(C)n2)cc1`, the Percent Effect was -6.73%.
Same read-out and setting: under `Cn1ccc(CN2CCC(COC3CCCC3)CC2)cc1=O` stands -0.509%; under `O=C(CN1CCCCC1Cn1cncn1)NCc1ccccn1` (stereo not given), 4.05%.
On the same count and under the same terms, under `Cc1nc([C@@H]2C[C@@H]3CCN(C(=O)c4occc4C)C[C@H]3O2)no1` stands 10.9%; under `CC1COCCN1Cc1nc(-c2cccc(Br)c2)no1` (stereo not given), 4.5%.
Still for that read-out and setting: under `O=C(CC1CN(Cc2ccccc2)CCO1)Nc1ccccc1F` (stereo not given) stands -4.94%; under `Cc1cc(=O)n(CC(=O)NCCC(C)C)c(-c2cccc(Cl)c2)n1`, 12.2%.
As to `Cc1ccc(C(=O)N2CCN(C(=O)NC(C)Cn3ccnc3)CC2)o1` (stereo not given), the Percent Effect is -1.92%.
Take `Cc1cc(C(=O)NCc2ccnc(N(C)C)c2)c(C)o1`: the Percent Effect was found to be 5.55%.
On to `CN1CCOC(CNCc2coc(-c3ccccc3)n2)C1` (stereo not given), for which the Percent Effect is -1.77%.
As for `Cc1nn(C)c(N2CCOCC2)c1CNC1CCc2cc(F)ccc21` (stereo not given), the Percent Effect was -1.16%.
In the case of `CCC1CCCCCN1C(=O)c1nnc2ccccc2c1N` (stereo not given), the Percent Effect is -3.53%.
The same measure, in the same setting: under `O=S(=O)(C1CC1)N1C[C@H]2CCC[C@@]2(COc2ccccn2)C1` stands 4.47%; under `COCCc1noc(CN2CCCC(Cn3nc(C)nc3C)C2)n1` (stereo not given), 12.8%; under `CCCC(C)(C)NC(=O)c1ccc(CC2CC(=O)NC2=O)cc1` (stereo not given), -0.604%.
Still for that read-out and setting: the same measure for `Cn1cc(CCNC(=O)CCc2ccc3c(c2)OCO3)cn1`: 1.25%.
Still for that read-out and setting: under `CN1CC(c2ccccc2)CC2(CCN(CC(=O)N(C)C)CC2)C1` (stereo not given) stands -3.52%; under `CCn1cnnc1C1CCN(C(=O)c2cccc3c2ccn3C)CC1`, -3.52%.
With `O=C(C(CNCc1ccncc1)c1ccccc1)N1CCOCC1` (stereo not given), the Percent Effect was determined as 11.7%.

The target of another assay is Shiga toxin 2 (Escherichia coli O157:H7) (UniProt P09385+P09386). Nature of the assay: E. coli 0.157:H7 Shiga Toxin SOP - stx2 screening assay. It is filed as functional. Particulars: 30 µM. On the set-up: scale not given: direction of the effect not stated beside the values.
On to `Cc1cc(CN(C)C(=O)NC2CCS(=O)(=O)C2)no1` (stereo not given), for which the Percent Effect is 14.9%.
The same measure, in the same setting: under `Cc1ccc(C(=O)NS(=O)(=O)c2cc(Cl)ccc2Cl)c(=O)[nH]1` stands -9.88%; under `CC(=O)N(Cc1ncc(C(C)C)o1)C1CCN(Cc2nccn2C)C1` (stereo not given), 17.4%; under `CCc1csc(C2CCCN(C(=O)c3ccnc(N(C)C)c3)C2)n1` (stereo not given), -14.7%.
Same read-out and setting: the same measure for `COc1ccc(CN2C[C@@H]3COC[C@]3(COc3cccnc3)C2)cc1`: -5.5%; for `COC(=O)c1sccc1S(=O)(=O)N1CCC(Oc2cccnn2)CC1`: -7.45%; for `Cn1nc2c(cc1=O)CN(Cc1nnc(-c3ccco3)o1)CC2`: 2.57%.
On the same count and under the same terms, the same measure for `O=C(c1cn(-c2cc(N3CCOCC3)ncn2)cn1)N1CCSCC1`: -38.5%; for `CC(C)n1ccnc1C1CCN(C(=O)c2cc[nH]n2)CC1`: 14.3%.
As to `CCc1c(C(=O)NCC2CCS(=O)(=O)C2)cnn1-c1ccc(C)cc1` (stereo not given), the Percent Effect is -0.796%.
The same measure, in the same setting: the same measure for `CCC(=O)N1CCC(c2nc3ccc(NC(C)C)cn3n2)CC1`: -40.8%; for `Cc1nn(C)c(Cl)c1CNCc1ccc(OCC(N)=O)cc1`: -17.5%.
Take `CC(=O)NCCc1ccc(S(=O)(=O)N(CC(C)C)C(C)C)s1`: the Percent Effect is -42.2%.
On to `CCOc1ccnc(N2CCN(C(=O)c3cc(Cl)c[nH]3)CC2)n1`, for which the Percent Effect worked out at 18.5%.
Regarding `CC(C(=O)NCCN1CCCCCC1)n1cncn1` (stereo not given), the Percent Effect was -27.3%.
On to `Cc1cc(C(F)(F)F)nn1C(C)C(=O)Nc1ccncc1` (stereo not given), for which the Percent Effect is -29.5%.
For `CN(Cc1cnn(C)c1)C(=O)NC1CCC(O)CC1` (stereo not given), the Percent Effect turned out to be 12%.
On the same count and under the same terms, the same measure for `COc1ccc(CN(C)C(=O)CCc2c(C)nc(C)[nH]c2=O)cc1OC`: -6.32%; for `Cc1nc(C)n(CC2CN(Cc3cccc(C#N)c3)CCO2)n1` (stereo not given): 20.9%.
As to `CC(C)c1nc(C2CCCN(C(=O)CCCn3cncn3)C2)no1` (stereo not given), the Percent Effect came out at 9.71%.
Take `CC(=O)Nc1nc(C(=O)N2CCCC(c3cc(C)[nH]n3)C2)cs1` (stereo not given): the Percent Effect was -12.2%.
Same read-out and setting: the same measure for `COc1ccc(NC(=O)NC(C)(C)c2noc(C)n2)cc1`: -8.05%; for `Cn1ccc(CN2CCC(COC3CCCC3)CC2)cc1=O`: -19.3%.
Still for that read-out and setting: under `O=C(CN1CCCCC1Cn1cncn1)NCc1ccccn1` (stereo not given) stands 4.47%; under `Cc1nc([C@@H]2C[C@@H]3CCN(C(=O)c4occc4C)C[C@H]3O2)no1`, -14.5%; under `CC1COCCN1Cc1nc(-c2cccc(Br)c2)no1` (stereo not given), 32%.
Still for that read-out and setting: under `O=C(CC1CN(Cc2ccccc2)CCO1)Nc1ccccc1F` (stereo not given) stands -0.0564%.
Regarding `Cc1cc(=O)n(CC(=O)NCCC(C)C)c(-c2cccc(Cl)c2)n1`, the Percent Effect is -9.6%.
Turning to `Cc1ccc(C(=O)N2CCN(C(=O)NC(C)Cn3ccnc3)CC2)o1` (stereo not given), the Percent Effect was 17.6%.
On the same count and under the same terms, the same measure for `Cc1cc(C(=O)NCc2ccnc(N(C)C)c2)c(C)o1`: -9.84%; for `CN1CCOC(CNCc2coc(-c3ccccc3)n2)C1` (stereo not given): -3.88%; for `Cc1nn(C)c(N2CCOCC2)c1CNC1CCc2cc(F)ccc21` (stereo not given): -5.02%.
Same read-out and setting: the same measure for `CCC1CCCCCN1C(=O)c1nnc2ccccc2c1N` (stereo not given): -2.87%.
On to `O=S(=O)(C1CC1)N1C[C@H]2CCC[C@@]2(COc2ccccn2)C1`, for which the Percent Effect was -32.7%.
As to `COCCc1noc(CN2CCCC(Cn3nc(C)nc3C)C2)n1` (stereo not given), the Percent Effect is 22.8%.
Consider `CCCC(C)(C)NC(=O)c1ccc(CC2CC(=O)NC2=O)cc1` (stereo not given), for which the Percent Effect was -9.64%.
On the same count and under the same terms, under `Cn1cc(CCNC(=O)CCc2ccc3c(c2)OCO3)cn1` stands 21.4%.
On the same count and under the same terms, under `CN1CC(c2ccccc2)CC2(CCN(CC(=O)N(C)C)CC2)C1` (stereo not given) stands 15.8%; under `CCn1cnnc1C1CCN(C(=O)c2cccc3c2ccn3C)CC1`, -25.8%; under `O=C(C(CNCc1ccncc1)c1ccccc1)N1CCOCC1` (stereo not given), -69.6%.
